Measurements from PubChem BioAssay (NCI).
About 83,000 compounds went through this panel and 20% of them were active in at least one assay; those are over-represented in the sample as a whole.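 In brief: 96-well plates, 48 h treatment, single concentration, percent growth endpoint.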 Calls of active or inactive are those of the source. The calls were made as follows: active = growth percent below 10; inactive = the rest.

These compounds were tested on DU-145 prostate (assay: NCI-60 one-dose screen, 48 h (100 = growth as untreated, 0 = no growth, -100 = all killed)). Conditions: 10 µM unless noted.

Row | Structure (SMILES) | growth
1 | CCOC(=O)[C@H](CSSc1ncnc2cc[nH]c12)NC(=O)[C@@H](C)c1ccc2cc(OC)ccc2c1 | 33.4% (inactive)
2 | CC(C)C[C@H](NC(=O)Cn1ccc(NCc2ccccc2)cc1=O)B(O)O | 36.6% (inactive)
3 | COc1ccc(C(=O)c2cc(OC)c(OC)c(OC)c2)cc1/C=C/C(=O)c1ccc(O)cc1 | 26.4% (inactive)
4 | Cc1cccc(NC(=O)c2sc3nc4c(cc3c2N)CCC4)c1C | 10.6% (inactive)
5 | COc1cc(-c2cc(/C=C3\CCCCC3=O)[nH]n2)cc(OC)c1OC | 95.4% (inactive)
6 | COc1cccc(C2CC(=O)Nc3c2c(C)nn3-c2nc3ccccc3[nH]2)c1OC (stereo not given) | 76.5% (inactive)
7 | CCNC(=O)C1CCCN1C(=O)C(CCCN=C(N)N)NC(=O)C(CC(C)C)NC(=O)C(CC(C)C)NC(=O)C(Cc1ccc(O)cc1)NC(=O)C(CO)NC(=O)C(Cc1c[nH]c2ccccc12)NC(=O)C(Cc1cnc[nH]1)NC(=O)C1CCC(=O)N1 (stereo not given) | 135% (inactive)
8 | COc1ccc(-c2nc3sccn3c2-c2ccnc(NCCCNS(=O)(=O)c3ccc(F)cc3)n2)cc1 | 10.9% (inactive)
9 | CCCCCC(=O)OCc1ccccc1 | 103% (inactive)
10 | CN(C)c1nc(N)c(N=O)c(N)n1 | 113% (inactive)
11 | COc1ccc(Cn2cc(COc3cc(/C=C/C(=O)c4cc(OC)c(OC)c(OC)c4)ccc3OC)nn2)cc1 | 88.5% (inactive)
12 | CCOC(=O)C(Cc1ccccc1)n1c(O)c(C=Nc2ccc(C(=O)OCCN(CC)CC)cc2)sc1=O (stereo not given) | 106% (inactive)
13 | COc1cc(Cn2c(SCC(=O)Nc3ccc(Cl)cc3)nc3ccccc3c2=O)cc(OC)c1OC | 66.5% (inactive)
14 | Cc1ccc(S(=O)(=O)NCCCNc2nccc(-c3c(-c4ccccc4)nc4sccn34)n2)cc1 | 26.2% (inactive)
15 | Cc1cc(-c2ccccc2)c(C)n1Cc1ccc(Cl)cc1 | 86.6% (inactive)
16 | CN(C)c1ccc(C2CC(c3ccccc3)=NN2/C=C2\SC(=O)NC2=O)cc1 (stereo not given) | 57.7% (inactive)
17 | C=C1C(=O)O[C@H]2[C@H]1CC/C(COC(=O)NCCc1ccc(OC)cc1)=C\CC[C@@]1(C)O[C@@H]21 | -12.2% (active)
18 | O=C(CCCn1c(=O)c2sc3ccccc3c2n2nnc(-c3ccccc3)c12)NCCc1cnc[nH]1 | -68.8% (active)

Row | Structure (SMILES) | growth
19 | O=C1c2ccccc2C(=O)c2c1oc1oc3c(c(=O)c21)c(=O)n(-c1ccccc1)c1ccccc31 | 94.4% (inactive)
20 | COc1ccc(Cn2c(SC)nc(=O)n(Cc3ccc(Cl)cc3)c2=O)cc1 | 103% (inactive)
21 | COc1cc(CNC(=O)CCSc2nc3ccccc3c(=O)n2Cc2cc(OC)c(OC)c(OC)c2)cc(OC)c1OC | 58.1% (inactive)
22 | O=C(COc1ccccc1)N1N=C(c2ccc(Cl)cc2)CC1c1c[nH]c2ccccc12 (stereo not given) | 92% (inactive)
23 | CC(=O)n1cc([C@H]2CC[C@H](c3cn(C(C)=O)c4ccccc34)c3c2[nH]c2ccccc32)c2ccccc21 | 93.2% (inactive)
24 | CCN(CC)CCCC(C)N=c1cc(Nc2cc(=NC(C)CCCN(CC)CC)c3cc(OC)ccc3o2)oc2ccc(OC)cc12 (stereo not given) | 2.37% (active)
25 | CC1(C)OC2COC3(C(=O)O)OC(C)(C)OC3C2O1 (stereo not given) | 108% (inactive)
26 | Cc1ccc(Cn2c(-c3nonc3N)nc3ccccc32)cc1 | 100% (inactive)
27 | COc1cc2nc(N3CCC[C@@H](NC4=CC(=O)c5ccccc5C4=O)C3)nc(N)c2cc1OC | -53.8% (active)
28 | O=C(Nc1ccc(Cl)cc1)c1cc(-c2ccc(F)cc2)c2sc(=O)[nH]c2n1 | 24.2% (inactive)
29 | Cc1cc(C)c(S(=O)(=O)N2CCN(c3cc4c(cc3F)c(=O)c(C(=O)O)cn4C3CC3)CC2)c(C)c1 | 71.4% (inactive)
30 | O=C(CCCn1c2c(sc3ccccc32)c(=O)n2nnc(-c3ccccc3)c12)NCCc1cnc[nH]1 | -100% (active)
31 | COc1ccc2c(c1)NC(=O)CN2c1nc(NC2CC2)nc2ccccc12 | 0.326% (active)
32 | C=C1C(=O)O[C@H]2[C@H](O)[C@@H](C)CCC/C(C)=C/CC[C@@]3(C)O[C@@H]3C[C@@H]12 | 99.4% (inactive)
33 | COc1ccc(/C=C/C(=O)c2cc(OC)c(OC)c(OC)c2)cc1OCc1cn(Cc2ccc(F)cc2)nn1 | 59.3% (inactive)
34 | O=C(CCC(=O)OC1CCCC1)OC1CCCC1 | 102% (inactive)
35 | CCN(C(=O)c1cc2ncccc2[nH]1)[C@H]1CCC[C@@H](NCc2cccc(F)c2)C1 | 104% (inactive)
